Compounds without any hit were thinned out: in the full panel of roughly 79,000, 15% have a hit. The source made the active and inactive calls. Cut-off read from the data, not from the text of the source: active = growth inhibition above about 70%; inactive = the rest.
Tests used:
[1] = NCI Yeast Anticancer Drug Screen. Data for the rad52 strain (AID 147);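 note: 0% = growth of vehicle-treated control cultures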; details: S. cerevisiae rad52 mutant growth inhibition, stronger effect = higher value
Method in brief: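 Measured: yeast growth inhibition. System: strain with a defined DNA damage repair alteration. Reference: vehicle-treated control cultures.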

[2] = NCI Yeast Anticancer Drug Screen. Data for the wt1 strain (AID 149);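 note: 0% = growth of vehicle-treated wt1 cultures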; details: S. cerevisiae wt1 strain (SPY 50644) growth inhibition, stronger effect = higher value
Method in brief: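 Measured: growth of wt1 yeast under compound versus vehicle treatment, reported as inhibition.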

[3] = NCI Yeast Anticancer Drug Screen. Data for the rad50EPP+ strain (AID 151);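 note: 0% = growth of vehicle-treated control cultures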; details: S. cerevisiae rad50 mutant strain, stronger effect = higher value
Method in brief: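 One strain with a rad50 alteration (rad50EPP+) was compound-treated, its growth then compared to that of vehicle controls.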

[4] = NCI Yeast Anticancer Drug Screen. Data for the mgt1 strain (AID 153); details: S. cerevisiae mgt1 mutant growth inhibition, stronger effect = higher value
Method in brief: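 After exposure of the mgt1 yeast mutant to compound, growth was measured and reported as inhibition compared with vehicle controls.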

[5] = NCI Yeast Anticancer Drug Screen. Data for the rad50 strain (AID 155);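 note: 0% = growth of vehicle-only cultures of the same strain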; details: S. cerevisiae rad50 strain growth inhibition, stronger effect = higher value
Method in brief: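 Growth of the mutant yeast was measured after compound exposure and referenced to vehicle-treated cultures.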

[6] = NCI Yeast Anticancer Drug Screen. Data for the mec2-1 strain (AID 157); details: S. cerevisiae mec2-1 strain, stronger effect = higher value
Method in brief: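 Test agents were screened against the mec2-1 yeast strain, with defined DNA repair or cell cycle alteration. Growth was scored as inhibition against vehicle-only controls.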

[7] = NCI Yeast Anticancer Drug Screen. Data for the rad14 strain (AID 159);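 note: 0% = growth of vehicle-treated control cultures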; details: S. cerevisiae rad14 strain growth inhibition, stronger effect = higher value
Method in brief: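 Here, inhibition of yeast growth was measured after compound exposure, using a strain with a genetic defect in DNA damage repair and vehicle-treated cultures as the reference.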

[8] = NCI Yeast Anticancer Drug Screen. Data for the sgs1 mgt1 strain (AID 161);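 note: 0% = growth of cultures given vehicle only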; details: S. cerevisiae sgs1 mgt1 strain, stronger effect = higher value
Method in brief: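 Genetically altered yeast, compound exposure, growth inhibition relative to vehicle.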

[9] = NCI Yeast Anticancer Drug Screen. Data for the CLN2oe strain (AID 163);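 note: 0% = growth of vehicle-only control cultures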; details: S. cerevisiae CLN2oe strain, stronger effect = higher value
Method in brief: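 Here, growth inhibition in a cell-cycle-altered yeast strain after compound exposure was quantified against vehicle control growth.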

[10] = NCI Yeast Anticancer Drug Screen. Data for the cln2 rad14 strain (AID 165);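 note: 0% = growth equal to vehicle treated cultures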; details: S. cerevisiae cln2 rad14 strain, stronger effect = higher value
Method in brief: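 Growth of compound-exposed yeast (cln2 rad14 genotype) measured and expressed as inhibition relative to vehicle.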

[11] = NCI Yeast Anticancer Drug Screen. Data for the bub3 strain (AID 167); details: S. cerevisiae bub3 mutant strain, stronger effect = higher value
Method in brief: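 Whole-cell yeast assay. The mutant strain was incubated with compounds, and growth inhibition was determined by comparison with vehicle-treated cells.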

[12] = NCI Yeast Anticancer Drug Screen. Data for the wt2 strain (AID 169);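 note: 0% = growth of vehicle-treated yeast cultures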; details: S. cerevisiae wt2 strain growth inhibition, stronger effect = higher value
Method in brief: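 Genetically defined yeast strains from a DNA-repair/cell-cycle panel were used. Compound-exposed yeast growth was measured, and the inhibition was calculated relative to vehicle treatment.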

[13] = NCI Yeast Anticancer Drug Screen. Data for the mlh1 strain (AID 171);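 note: 0% = growth of vehicle-treated control cultures of the same strain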; details: S. cerevisiae mlh1 strain growth inhibition, stronger effect = higher value
Method in brief: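 Here the genetically defined yeast mutant is grown with each compound, and the extent to which its growth falls below that of vehicle-exposed cells is reported.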

[14] = NCI Yeast Anticancer Drug Screen. Data for the sgs1 strain (AID 173);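 note: 0% = growth of vehicle-only control cultures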; details: S. cerevisiae sgs1 mutant, stronger effect = higher value
Method in brief: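 Relative growth inhibition, referenced to vehicle, was determined in a yeast strain with a defined alteration affecting DNA damage repair or cell cycle control after compound exposure.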

[15] = NCI Yeast Anticancer Drug Screen. Data for the mlh1 rad18 strain (AID 175); details: S. cerevisiae mlh1 rad18 strain growth inhibition, stronger effect = higher value
Method in brief: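 In this whole-cell yeast screen, a strain with altered DNA damage repair is challenged with compound, and its growth is measured against matched vehicle-treated controls.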

[16] = NCI Yeast Anticancer Drug Screen. Data for the rad18 strain (AID 177); details: S. cerevisiae rad18 mutant growth inhibition, stronger effect = higher value
Method in brief: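 Screen uses a yeast strain with a defined lesion in DNA damage repair; compound effect is read as loss of growth compared to untreated vehicle cultures.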

[17] = at 5.0 µM (retest, dose inferred, filed as 0.5)
[18] = at 50.0 µM (retest, dose inferred, filed as 5.0)

Measured: growth inhibition

CCCNCC(=O)O[C@]1(CC)C(=O)OCc2c1cc1n(c2=O)Cc2cc3ccccc3nc2-1
active: [1]; at 1.2 µM 80% | [1]; at 3.7 µM 90% | [1]; at 11.0 µM 94% | [1]; at 33.0 µM 95% | [1]; at 100.0 µM 96% | [2]; at 100.0 µM 85% | [3]; at 3.7 µM 72% | [3]; at 11.0 µM 81% | [3]; at 33.0 µM 89% | [3]; at 100.0 µM 93% | [4]; at 100.0 µM 86% | [5]; at 1.2 µM 83% | [5]; at 3.7 µM 88% | [5]; [17] 78% | [5]; at 11.0 µM 92% | [5]; at 33.0 µM 92% | [5]; [18] 90% | [5]; at 50.0 µM 82.5% | [5]; at 100.0 µM 92% | [6]; at 11.0 µM 75% | [6]; at 33.0 µM 90% | [6]; [18] 86% | [6]; at 50.0 µM 88.1% | [6]; at 100.0 µM 93% | [7]; at 100.0 µM 87% | [8]; [18] 82% | [8]; at 50.0 µM 79% | [9]; at 33.0 µM 71% | [9]; at 100.0 µM 86% | [11]; at 50.0 µM 76.3% | [11]; at 100.0 µM 88% | [12]; at 100.0 µM 82% | [13]; at 100.0 µM 83% | [14]; at 33.0 µM 82% | [14]; at 100.0 µM 90% | [15]; [18] 72% | [15]; at 50.0 µM 83.1% | [16]; at 33.0 µM 75% | [16]; at 100.0 µM 84%
inactive: [2]; at 1.2 µM 13% | [2]; at 3.7 µM 12% | [2]; at 11.0 µM 28% | [2]; at 33.0 µM 62% | [3]; at 1.2 µM 29% | [4]; at 1.2 µM 21% | [4]; at 3.7 µM 25% | [4]; at 11.0 µM 34% | [4]; at 33.0 µM 63% | [6]; at 1.2 µM 19% | [6]; at 3.7 µM 33% | [6]; [17] -5% | [7]; at 1.2 µM 3% | [7]; at 3.7 µM 0% | [7]; at 11.0 µM 16% | [7]; at 33.0 µM 66% | [8]; [17] 28% | [9]; at 1.2 µM 31% | [9]; at 3.7 µM 34% | [9]; at 11.0 µM 41% | [10]; [17] 0% | [10]; [18] 51% | [10]; at 50.0 µM 64.5% | [11]; at 1.2 µM 17% | [11]; at 3.7 µM 12% | [11]; [17] -9% | [11]; at 11.0 µM 28% | [11]; at 33.0 µM 69% | [11]; [18] 68% | [12]; at 1.2 µM -22% | [12]; at 3.7 µM -32% | [12]; at 11.0 µM -19% | [12]; at 33.0 µM 37% | [13]; at 1.2 µM 24% | [13]; at 3.7 µM 7% | [13]; at 11.0 µM 16% | [13]; at 33.0 µM 61% | [14]; at 1.2 µM 26% | [14]; at 3.7 µM 30% | [14]; at 11.0 µM 51% | [15]; [17] 2% | [16]; at 1.2 µM 25% | [16]; at 3.7 µM 34% | [16]; at 11.0 µM 46%

CC(/C=C/c1ccc([N+](=O)[O-])o1)=N/N1CC(CN2CCOCC2)OC1=O (stereo unspecified)
active: [1]; at 33.0 µM 94% | [1]; at 100.0 µM 98% | [2]; at 100.0 µM 96% | [3]; at 100.0 µM 76% | [4]; at 100.0 µM 85% | [5]; at 33.0 µM 90% | [5]; [18] 90% | [5]; at 50.0 µM 91.8% | [5]; at 100.0 µM 97% | [6]; [18] 90% | [6]; at 100.0 µM 94% | [7]; at 33.0 µM 90% | [7]; at 100.0 µM 99% | [8]; [18] 93% | [8]; at 50.0 µM 91.3% | [9]; at 100.0 µM 90% | [10]; [18] 90% | [11]; [18] 87% | [11]; at 100.0 µM 94% | [12]; at 33.0 µM 79% | [12]; at 100.0 µM 98% | [13]; at 100.0 µM 91% | [14]; at 33.0 µM 93% | [14]; at 100.0 µM 97% | [15]; [18] 95% | [15]; at 50.0 µM 93.5% | [16]; at 3.7 µM 89% | [16]; at 11.0 µM 97% | [16]; at 33.0 µM 97% | [16]; at 100.0 µM 98%
inactive: [1]; at 1.2 µM -5% | [1]; at 3.7 µM 5% | [1]; at 11.0 µM 48% | [2]; at 1.2 µM 2% | [2]; at 3.7 µM 11% | [2]; at 11.0 µM 36% | [2]; at 33.0 µM 66% | [3]; at 1.2 µM -4% | [3]; at 3.7 µM 4% | [3]; at 11.0 µM 34% | [3]; at 33.0 µM 58% | [4]; at 1.2 µM -2% | [4]; at 3.7 µM -4% | [4]; at 11.0 µM 12% | [4]; at 33.0 µM 30% | [5]; at 1.2 µM -9% | [5]; at 3.7 µM -6% | [5]; [17] 9% | [5]; at 11.0 µM 35% | [6]; at 1.2 µM 2% | [6]; at 3.7 µM 0% | [6]; [17] 7% | [6]; at 11.0 µM 1% | [6]; at 33.0 µM 29% | [6]; at 50.0 µM 55.6% | [7]; at 1.2 µM 4% | [7]; at 3.7 µM 10% | [7]; at 11.0 µM 55% | [8]; [17] 22% | [9]; at 1.2 µM -9% | [9]; at 3.7 µM -9% | [9]; at 11.0 µM -2% | [9]; at 33.0 µM 44% | [10]; [17] 6% | [10]; at 50.0 µM 53.5% | [11]; at 1.2 µM -6% | [11]; at 3.7 µM -3% | [11]; [17] 3% | [11]; at 11.0 µM 2% | [11]; at 33.0 µM 27% | [11]; at 50.0 µM 41.8% | [12]; at 1.2 µM -3% | [12]; at 3.7 µM 11% | [12]; at 11.0 µM 49% | [13]; at 1.2 µM -14% | [13]; at 3.7 µM -6% | [13]; at 11.0 µM -2% | [13]; at 33.0 µM 42% | [14]; at 1.2 µM -8% | [14]; at 3.7 µM 3% | [14]; at 11.0 µM 69% | [15]; [17] 63% | [16]; at 1.2 µM 24%

From PubChem BioAssay (NCI)
